# Results published in the supplement of paper PMC6555819.
# Tests used:
# Assay in all cases: PBM binding z-score (relative to random genomic background probes); higher = stronger binding; sequences stand for … in GC…GCGATTGACAGCGTAGAATGAAGG
# [1] = tested on: RARb homodimer (NR concentration 270 nM)
# In short: (§1)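 Binding z-scores take random background probes as their reference. They come from custom Agilent 4×180K protein-binding microarrays incubated 1 h with ligand-free nuclear receptor dimers, with antibodies against each partner (one per run) detecting binding. Scanned fluorescence was regression-normalized.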
# [2] = tested on: RARg:RXRa (NR concentration 270 nM, RXRa partner concentration 90 nM)
# In short: as §1
# [3] = tested on: RARg homodimer (NR concentration 270 nM)
# In short: as §1
# [4] = tested on: RXRa DBDmut IVT, anti-RXR (DBD mutation: RXRa K156A/R161A, NR concentration 90 nM)
# In short: as §1
# [5] = tested on: RXRa homodimer (NR concentration 180 nM)
# In short: as §1
# [6] = tested on: THRa:RXRa (NR concentration 90 nM, RXRa partner concentration 90 nM)
# In short: as §1
# [7] = tested on: THRa homodimer (NR concentration 90 nM)
# In short: as §1
# [8] = tested on: VDR homodimer (NR concentration 270 nM)
# In short: as §1
Sequence,PBM binding z-score [1],PBM binding z-score [2],PBM binding z-score [3],PBM binding z-score [4],PBM binding z-score [5],PBM binding z-score [6],PBM binding z-score [7],PBM binding z-score [8]
TCATATAGGTAAAAGGTGAATGTCGGTGTGGTAA,1.88,1.75,1.04,1.81,2.85,1.5,0.686,0.531
CCTTACCGGTCACTCCAGGTTATAGCATCGGAGT,2.64,2.41,3.52,0.359,0.865,3.88,1.32,0.951
ATACCAAGGTGAGCGTGAGGTCGTTGATACTAAC,2,2.92,1.6,0.221,2.01,3.8,2.51,2.3
ATCTCTAGGTAAAGATAGTTCAGTGAGTGCAAAT,1.5,0.634,0.838,0.341,0.157,1.1,0.522,4.13
TCGAGTAGGTTAGGGGCATACAGAATGGCGTCGA,0.759,0.546,0.52,0.367,1,0.925,0.135,0.73
TGAATGAGGTTAAAGATCCGGGAACGTGGCGTCG,0.578,1.5,1.05,1.22,2.61,2.12,0.411,0.437
GGAACGAGGGCATTCTAGTTGATAGCATGGCGAT,0.668,0.971,1.39,3.36,0.575,2.54,-0.282,2.43
GCATATAGGTAATACAAGGTGAAAGTTCGATTGT,1.57,0.972,0.602,0.513,1.5,4.27,1.28,0.723
ATCGAAGGGTCGAGGTGAGTATAGAGAAAGGGAA,1.75,2.29,2.48,0.466,2.29,2.17,0.731,0.278
CCTGCTAGGTCATGGTCAGATAATCTACAGTATG,3.05,3.94,4.66,1.69,3.04,3.1,1.49,0.43
CGTCCAAGATCAATGCTAGGTCAGTGAAAGCATT,2.31,1.93,1.33,0.097,0.272,1.75,0.486,0.299
CCTGCTAGGTCAATGTTCAGCTAAAGCAGCTCGC,2.69,3.48,4.07,1.93,1.91,2.34,0.628,0.0912
TCTGCTAGGTTAGTTGGTCAGCTAACGAGCTGCC,-0.0655,0.00476,-0.189,-0.0929,-0.323,-0.551,-1.24,-1.15
CCTAGTTGGTCAAGGTCACCCACGCTATAGGTAC,4.38,4.42,4.75,1.81,4.47,4.22,4.66,4.05
TCTATTAGTTGATTAGGGCAGCCGAAACAGCGGA,0.418,0.585,0.628,1.14,0.439,0.393,0.285,0.654
ATCTCTAGGTAAAAATTCAGTGAATCCCGAGGAT,-0.367,0.604,0.58,-0.329,0.184,0.19,-0.0698,-0.0746
GTTGCTAGGTCAGGTTGGTCAGCTAACGGGTACG,3.23,2.74,4.18,0.0427,1.4,2.02,1.06,0.821
CCTCCTGGGCCAAAAAGGTCATTGATGCCGATAA,4.4,4.5,3.91,0.197,4.5,3.12,0.604,2.38
TCTCGGTGGACACGAAAGGTCAGAGCTCGACATC,4.36,4.38,4.33,0.665,4.52,2.96,0.543,0.45

Sequence,PBM binding z-score [1],PBM binding z-score [2],PBM binding z-score [3],PBM binding z-score [4],PBM binding z-score [5],PBM binding z-score [6],PBM binding z-score [7],PBM binding z-score [8]
CGTCAAAGTTCAACTAAGGTAAGGTAAAGCACGC,3.92,5.8,6.23,4.39,4.88,5.19,1.95,3.59
ACTATTAGTTGAGACGAGGGCACCCGATAGGTTG,1.01,0.598,1.02,0.586,0.681,2.57,0.574,0.89
ACTAGCAGGCCAAGGGTCACTTAAGATTAGTCCG,3.52,4.12,4.04,0.5,3.87,2.96,0.297,0.981
TCTAGCAGGCCAGAGGGTCATTCAAGAGGTACGG,2.65,2.78,2.02,0.504,2.87,1.83,-0.373,1.28
CAAACTAGCTCAAAGGTCAAAGTCGAGCCAACCA,4.79,6.22,5.63,1.66,7.07,3.53,0.75,2.62
TGAATGAGGTTATAAGATCAGGGATCGTTGCAAA,-0.0683,1.33,0.782,0.362,2.09,1.68,0.0696,0.406
CAGCGTAGGTCAGGGCCAGTATAGGAGGAACGTT,2.49,3.4,4.22,-0.29,2.04,1.24,-0.0112,-0.494
AAATGTAGGTTAGCTGGGGTCATTCAGACTAGGC,3.76,4.06,2.95,1.87,5.4,5.36,3.23,5.33
CCAACTAGGTCAGAACAGGACAGTGAAGGATGAT,2.43,2.41,3.03,1.3,1.22,3.67,0.727,0.723
TCATATAGGTAATACAGGTAAAAGTCGGCATCTA,-0.0506,0.506,0.536,1.9,1.21,0.497,0.159,0.0521
ACTAGCAGGCCAAGGGTCACTCTAGATTAGTCCG,3.64,3.81,3.34,0.668,3.3,2.32,-0.0207,1.03
GCTAGCAGGCCATTTGGGCCACTCAATGACGGGC,-0.576,-0.489,0.0153,-0.353,-0.706,-0.537,-1.01,-0.669
TTGCCAAGGTGAAGGTCGTTGATCCCTCTGTAGA,1.62,1.23,1.02,0.0935,1.68,2.31,0.87,0.534
CGAACTAGGTCAGAACGGGACAGTGAAGGATGAT,1.83,2.2,2.96,0.435,1.15,2.84,-0.119,-0.321
CTCGAAAGGTCGGTTGCGGTGAGTATACGGATAA,1.91,2.44,2.59,1.06,2.06,3.27,-0.0628,0.294
GCTTACGGATCAAAGGTTATAGCATGAATAGAAT,0.947,1.91,0.963,0.513,3.71,1.64,-0.516,-0.0828
GGAACGAGGGCAAGTTGATAGAAGAGTTTGATGG,1.5,1.55,2.06,2.22,0.775,1.2,0.164,1.7
AGAATGAGGTTATTAAGATCAGGGCATTGCGGTC,1.67,1.47,1.12,2.13,2.02,2.61,1.18,1.74
CTCGAAAGGTCGGTTGAAGTGAGTATACGGATAA,1.72,2.38,2.65,0.742,1.98,1.42,0.13,0.557

Sequence,PBM binding z-score [1],PBM binding z-score [2],PBM binding z-score [3],PBM binding z-score [4],PBM binding z-score [5],PBM binding z-score [6],PBM binding z-score [7],PBM binding z-score [8]
CTCGAAAAGTCGTGCTCAGGTGAGTATACCAAAC,0.216,0.157,-0.0265,0.322,0.0508,1.75,0.807,-0.43
CCTCGGAGGACTACAGGAGGTCAGAGCTGCCAGA,2.9,2.37,2.06,-0.895,1.93,2.55,0.263,0.359
CGTCAAAGTTCAACTAAGGTAACGAAAAGCACGC,4.12,5.98,6.71,4.46,4.91,5.09,1.67,3.6
TCGGCTAGGTCAGTTGGTCAGCTAACGAGCTGCC,2.79,2.88,3.91,0.368,0.942,1.14,-0.051,-0.233
ATCGCTAGGTAACAAGTTCAGTGAAAGAGAGGAC,1.42,1.07,0.968,0.533,0.504,1.08,0.174,2.02
TTTCCAAGGTGAGCTGAGGTCGTTGATCCAACTC,1.73,1.51,1.2,0.414,1.59,4.61,2.71,2.61
CGTCCAAGGTCATAGGAGGTCAGCGAAGACAGAT,5.65,7.17,7.58,4.05,7.72,5.52,3.42,4.37
GCAGACAGGTGAAACGCAGGCAACTCAGGGTGGC,-0.0684,0.39,0.237,-0.513,0.435,0.404,-0.656,-0.588
CCTACTGGGCCATCGGGTCATTGATATCAACGTT,2.25,2.25,1.72,-0.759,1.89,2.86,1.94,1.68
ACTATTAGTTGAGTTAGGGCAACCGATACGACGC,0.47,0.417,0.783,0.652,0.292,1.21,0.245,0.368
TCTCGGAGGACACGAAGGTCAGAACTTTCCAGAG,3.24,2.59,3.24,1.26,1.51,2.69,1.15,1.45
GCTGGCAGGCCATTTGGGTCACTCAATGACGGGC,1.88,0.91,1.54,-0.405,0.855,1.86,0.617,0.646
TTACCAAGGTGAGCTGAGGTGGTTGATCCAACTC,-0.15,0.00376,-0.00239,-0.813,0.0948,2.98,-0.0561,-0.641
CGAACGAGGGCATGAGTTGATCGCAAATGCCGAT,0.684,1.04,1.28,2.51,0.767,1.04,-0.361,1.79
TCTCGGAGGACACCAAGGTCAGAGCTTTCCAGAG,3.68,2.96,3.73,0.966,1.75,3.13,2.38,2.31
GCGACTGGGGCATCAGCAGGTTACCATTACTTAA,1.18,0.735,0.488,0.25,0.246,0.833,0.247,-0.0861
GCTCGGAGGACAAGGTCAGAGCATTGTCCGTAGA,3.1,3.37,3.72,0.0327,2.61,2.87,1.51,0.838
AGTCAAAGTTCATCTAGGTAACTTAAGATATGCT,3.54,5.3,5.5,4.71,4.34,3.05,0.221,5.32
